Among the test systems are DU-145 prostate; K-562 leukemia; MALME-3M melanoma; MDA-MB-231 breast; RXF 393 renal; SF-268 CNS; SF-295 CNS; SF-539 CNS; UACC-257 melanoma; M14 melanoma; HCT-15 colon; HT29 colon; SNB-75 CNS; SNB-19 CNS; PC-3 prostate; SK-MEL-5 melanoma; UACC-62 melanoma; LOX IMVI melanoma; SK-MEL-28 melanoma; U251 CNS.
What all share (test): NCI-60 one-dose screen, 48 h (100 = growth as untreated, 0 = no growth, -100 = all killed)
Common to all, as to details: 10 µM unless noted

About 83,000 compounds went through this panel and 20% of them were active in at least one assay; those are over-represented in the sample as a whole.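 Activity criterion: percent growth below 10, measured after cells in 96-well plates were exposed to a single compound concentration for 48 hours.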 A number with no mark means an inactive call. Active and inactive are the calls of the source.

The source of these data is PubChem BioAssay (NCI).

As for `COc1ccc2c(c1)C1=NN(C(=O)CO)[C@H](c3ccc(OC(F)(F)F)cc3)[C@@H]1CC2`, the growth in the assay on DU-145 prostate was 105%; with K-562 leukemia, 102%; in the assay with MALME-3M melanoma, 101%; with MDA-MB-231 breast, 94.7%; with RXF 393 renal, -19.9% (active); with SF-268 CNS, 94.8%. Further, the growth in the assay on SF-295 CNS is 90.4%; in the assay on SF-539 CNS, 93.2%; in the assay with UACC-257 melanoma, 123%; in the assay with M14 melanoma, 115%; in the assay with HCT-15 colon, 84.7%; with HT29 colon, 92.3%. Also, the growth was 90.3% in the assay on SNB-75 CNS; 93.4% in the assay with SNB-19 CNS; 72.9% in the assay on PC-3 prostate; 83.4% with SK-MEL-5 melanoma; 76.3% with UACC-62 melanoma; 88.7% in the assay on LOX IMVI melanoma. Moreover, in the assay with SK-MEL-28 melanoma, the growth was 121%.

In the case of `O=[N+]([O-])c1ccc(Sc2nc(Cl)nc(NC3CCCC3)n2)cc1`, the growth with DU-145 prostate was -100% [100 µM] (active); in the assay with K-562 leukemia, -32.1% [100 µM] (active); in the assay with MALME-3M melanoma, -80.9% [100 µM] (active); in the assay on MDA-MB-231 breast, -90.3% [100 µM] (active); with RXF 393 renal it was -75.4% [100 µM] (active); with SF-268 CNS it was -93% [100 µM] (active). The growth is -93.9% [100 µM] (active) in the assay with SF-295 CNS; -94.6% [100 µM] (active) in the assay with M14 melanoma; -92.4% [100 µM] (active) with HCT-15 colon; -72.6% [100 µM] (active) with HT29 colon; -100% [100 µM] (active) in the assay on SNB-75 CNS; -95.5% [100 µM] (active) in the assay on SNB-19 CNS. Besides, the growth was -89.5% [100 µM] (active) with PC-3 prostate; -90.3% [100 µM] (active) with SK-MEL-5 melanoma; -97.4% [100 µM] (active) in the assay with UACC-62 melanoma; -87.9% [100 µM] (active) in the assay with LOX IMVI melanoma; -97.8% [100 µM] (active) in the assay with SK-MEL-28 melanoma.

With `CC(C)(C)c1cc(C[P+](c2ccccc2)(c2ccccc2)c2ccccc2)cc(C(C)(C)C)c1O`, the growth was 20.5% with DU-145 prostate; 3.48% (active) in the assay on K-562 leukemia; -18.1% (active) with MALME-3M melanoma; 27.9% with MDA-MB-231 breast; 11.7% in the assay on RXF 393 renal; 19.4% in the assay on SF-268 CNS. In addition, the growth in the assay with SF-295 CNS is -3.88% (active); in the assay on SF-539 CNS it was 3.24% (active); in the assay with M14 melanoma it was 11.7%; in the assay on HCT-15 colon it was 23.2%; with HT29 colon, -13.1% (active); in the assay on SNB-75 CNS, 2.05% (active). The growth was 24.5% with SNB-19 CNS; 5.39% (active) with U251 CNS; -10.5% (active) in the assay with PC-3 prostate; -96.9% (active) with SK-MEL-5 melanoma; -3.2% (active) in the assay with UACC-62 melanoma; 5.93% (active) in the assay with LOX IMVI melanoma. The growth in the assay with SK-MEL-28 melanoma is 38.4%.

In the case of `COc1ccc(-c2cc(-c3ccc(OC)cc3)c3sc(=O)[nH]c3n2)cc1`, the growth was 107% in the assay with DU-145 prostate; 94.2% in the assay with K-562 leukemia; 109% in the assay with MALME-3M melanoma; 87.6% in the assay with MDA-MB-231 breast; 77.7% in the assay on RXF 393 renal; 92.6% in the assay with SF-268 CNS. The growth was 96.8% with SF-295 CNS; 81.8% in the assay on SF-539 CNS; 104% with UACC-257 melanoma; 109% in the assay on M14 melanoma; 90.2% in the assay on HCT-15 colon; 102% in the assay on HT29 colon. In addition, the growth with SNB-75 CNS is 88.6%; in the assay with SNB-19 CNS, 73.8%; in the assay with PC-3 prostate it was 86.1%; with SK-MEL-5 melanoma, 96.4%; in the assay on UACC-62 melanoma, 90.1%; in the assay on LOX IMVI melanoma, 92.3%. The growth with SK-MEL-28 melanoma is 115%.

As for `Clc1nnc2c3ccccc3ccn12`, the growth is 105% in the assay with DU-145 prostate; 102% in the assay with K-562 leukemia; 135% in the assay on MALME-3M melanoma; 118% in the assay on MDA-MB-231 breast; 97.6% in the assay on RXF 393 renal; 97.6% in the assay on SF-268 CNS. The growth in the assay on SF-295 CNS is 104%; in the assay with SF-539 CNS, 109%; in the assay on UACC-257 melanoma it was 105%; with M14 melanoma, 106%; in the assay on HCT-15 colon, 99.9%; in the assay on HT29 colon, 113%. Besides, the growth is 82.2% with SNB-75 CNS; 110% in the assay on SNB-19 CNS; 93% with PC-3 prostate; 97.7% with SK-MEL-5 melanoma; 102% with UACC-62 melanoma; 109% with LOX IMVI melanoma. The growth in the assay with SK-MEL-28 melanoma is 119%.

`Cc1cc2nc(CN)[nH]c2cc1C`: the growth was 106% in the assay on DU-145 prostate; 102% in the assay on K-562 leukemia; 104% in the assay on MALME-3M melanoma; 117% in the assay on MDA-MB-231 breast; 107% in the assay on RXF 393 renal; 106% with SF-268 CNS. For the same compound, the growth with SF-295 CNS was 98.1%; in the assay on SF-539 CNS, 106%; in the assay with M14 melanoma it was 99.9%; in the assay with HCT-15 colon it was 109%; with HT29 colon, 51.3%; in the assay on SNB-75 CNS, 92%. For the same compound, the growth was 102% with SNB-19 CNS; 100% in the assay on U251 CNS; 99.8% in the assay with PC-3 prostate; 104% in the assay with SK-MEL-5 melanoma; 113% in the assay with UACC-62 melanoma; 109% in the assay on LOX IMVI melanoma. Further, the growth in the assay on SK-MEL-28 melanoma was 108%.

For the compound `COc1cc(OC)cc(-c2ccc(-c3ccc(C(=N)N)s3)s2)c1`, the growth in the assay with DU-145 prostate is -74.2% (active); with K-562 leukemia it was -35.7% (active); in the assay with MALME-3M melanoma, -73.8% (active); in the assay with MDA-MB-231 breast it was -80.5% (active); in the assay with RXF 393 renal, -73.9% (active); in the assay with SF-268 CNS it was -76.5% (active). Further, the growth in the assay on SF-295 CNS is -78.5% (active); in the assay with SF-539 CNS it was -92.2% (active); in the assay on M14 melanoma, -88.2% (active); with HCT-15 colon, -77.4% (active); in the assay on HT29 colon, -87.4% (active); with SNB-75 CNS, -91.5% (active). For the same compound, the growth was -82.9% (active) with SNB-19 CNS; -90.1% (active) in the assay with U251 CNS; -83.9% (active) in the assay on PC-3 prostate; -97.4% (active) in the assay with SK-MEL-5 melanoma; -90.5% (active) in the assay on UACC-62 melanoma; -71.6% (active) in the assay on LOX IMVI melanoma. In the assay on SK-MEL-28 melanoma, the growth was -85.3% (active).
